Measurements reported in PubChem BioAssay (NCATS).
Values joined by “and” are separate entries in the source; they are usually repeats but may differ in a detail not shown here. Equal values may be shown once. Results filed as inconclusive are left out. Active and inactive are the calls of the source. The call rests on the fitted dose curve; in most records, active means well fitted curve in the direction sought with a large enough effect; inconclusive means small, poorly fitted or top-dose-only effect, or another doubt; inactive means no such curve, though single readings can be large; an effect the other way counts as inactive or inconclusive.

Key:
[1] = qHTS of pediatric cancer cell lines to identify multiple opportunities for drug repurposing: Primary screen for A673 cells (AID 1347092); further: nearly all actives have a fitted effect of over 45% in size; further: potency means the concentration at half of the fitted maximal effect
Procedure, shortened: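 Titration-based qHTS on A673 cells: MIPE compounds spanned 11 points (0.78 nM to 46 µM final), NPC compounds 8 points (0.59 nM to 46 µM final). Viability after 48 h was measured by ATP luminescence.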

[2] = qHTS of pediatric cancer cell lines to identify multiple opportunities for drug repurposing: Primary screen for SK-N-MC cells (AID 1347093); further: potency means the concentration at half of the fitted maximal effect
Procedure, shortened: (§1)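 Metabolically active cells were quantified by ATP-dependent luminescence (CellTiter-Glo, 15 min at room temperature) following 48 h treatment. Cells had been plated at 500-1,000 per well and settled for 5 h beforehand.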

[3] = qHTS of pediatric cancer cell lines to identify multiple opportunities for drug repurposing: Primary screen for BT-37 cells (AID 1347094); further: potency means the concentration at half of the fitted maximal effect
Procedure, shortened: (§2)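 Cells plated at 500-1,000/well in growth medium, compounds added after 5 h. MIPE tested at 11 points (from 0.78 nM), NPC at 8 points (from 0.59 nM). CellTiter-Glo luminescence after 48 h; concentration-response curves from primary screen.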

[4] = qHTS of pediatric cancer cell lines to identify multiple opportunities for drug repurposing: Primary screen for NB-EBc1 cells (AID 1347095); further: potency means the concentration at half of the fitted maximal effect
Procedure, shortened: as §2

[5] = qHTS of pediatric cancer cell lines to identify multiple opportunities for drug repurposing: Primary screen for SK-N-SH cells (AID 1347098); further: nearly all actives have a fitted effect of over 65% in size; further: potency means the concentration at half of the fitted maximal effect
Procedure, shortened: (§3)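 Cells (500-1,000/well) rested 5 h, then received compounds for 48 h; metabolically active cells were measured by CellTiter-Glo luminescence. Final concentrations spanned up to 46 µM (MIPE, 11-point) or 0.59 nM-46 µM (NPC, 8-point) in primary screens, 11-point in follow-ups.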

[6] = qHTS of pediatric cancer cell lines to identify multiple opportunities for drug repurposing: Primary screen for NB1643 cells (AID 1347099); further: nearly all actives have a fitted effect of over 50% in size; further: potency means the concentration at half of the fitted maximal effect
Procedure, shortened: as §2

[7] = qHTS of pediatric cancer cell lines to identify multiple opportunities for drug repurposing: Primary screen for Rh18 cells (AID 1347102); further: nearly all actives have a fitted effect of over 65% in size; further: potency means the concentration at half of the fitted maximal effect
Procedure, shortened: (§4)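 Cells (500-1,000/well) in growth media were settled 5 h at 37 degrees C, then given compounds for 48 h. Viability was read as CellTiter-Glo luminescence. Primary runs used MIPE at 11 points (0.78 nM-46 µM) and NPC at 8 points (0.59 nM-46 µM); follow-ups used 11 points.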

[8] = qHTS of pediatric cancer cell lines to identify multiple opportunities for drug repurposing: Primary screen for RD cells (AID 1347104); further: nearly all actives have a fitted effect of over 55% in size; further: potency means the concentration at half of the fitted maximal effect
Procedure, shortened: as §2

[9] = qHTS of pediatric cancer cell lines to identify multiple opportunities for drug repurposing: Primary screen for MG 63 (6-TG R) cells (AID 1347105); further: nearly all actives have a fitted effect of over 50% in size; further: potency means the concentration at half of the fitted maximal effect
Procedure, shortened: as §2

[10] = qHTS of pediatric cancer cell lines to identify multiple opportunities for drug repurposing: Primary screen for control Hh wild type fibroblast cells (AID 1347106);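 further: series mostly up to about 46 µM; a drop in luminescence marks cytotoxicity and a rise apparent proliferation; nearly all actives have a fitted effect of over 55% in size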
Procedure, shortened: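 Viability after 48 h compound treatment at 37C, 500-1,000 cells/well, read as ATP luminescence with CellTiter-Glo. Primary screens used 11-point (MIPE, 0.78 nM-46 µM) or 8-point (NPC, 0.59 nM-46 µM) final concentrations; follow-up screens used 11-point dilutions.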

[11] = qHTS of pediatric cancer cell lines to identify multiple opportunities for drug repurposing: Primary screen for Rh41 cells (AID 1347108); further: nearly all actives have a fitted effect of over 70% in size; further: potency means the concentration at half of the fitted maximal effect
Procedure, shortened: as §2

[12] = qHTS of pediatric cancer cell lines to identify multiple opportunities for drug repurposing: Confirmatory screen for NB1643 cells (AID 1347109); further: nearly all actives have a fitted effect of over 45% in size; further: potency means the concentration at half of the fitted maximal effect
Procedure, shortened: as §4

[13] = qHTS of pediatric cancer cell lines to identify multiple opportunities for drug repurposing: Confirmatory screen for A673 cells (AID 1347110);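 further: cells exposed to compound for 48 h before the viability read; nearly all actives have a fitted effect of over 65% in size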; further: potency means the concentration at half of the fitted maximal effect
Procedure, shortened: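 Forty-eight-hour viability assay. Follow-up compounds ran at 11-point dilutions; positive control bortezomib at 2.3 uM final, neutral control DMSO.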

[14] = qHTS of pediatric cancer cell lines to identify multiple opportunities for drug repurposing: Primary screen for BT-12 cells (AID 1347101); further: nearly all actives have a fitted effect of over 25% in size; further: potency means the concentration at half of the fitted maximal effect
Procedure, shortened: as §3

[15] = qHTS of pediatric cancer cell lines to identify multiple opportunities for drug repurposing: Primary screen for OHS-50 cells (AID 1347103); further: nearly all actives have a fitted effect of over 40% in size; further: potency means the concentration at half of the fitted maximal effect
Procedure, shortened: as §3

[16] = qHTS of pediatric cancer cell lines to identify multiple opportunities for drug repurposing: Primary screen for Rh30 cells (AID 1347107); further: nearly all actives have a fitted effect of over 75% in size; further: potency means the concentration at half of the fitted maximal effect
Procedure, shortened: as §4

[17] = qHTS of pediatric cancer cell lines to identify multiple opportunities for drug repurposing: Confirmatory screen for SK-N-MC cells (AID 1347111);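 further: cells exposed to compound for 48 h before the readout; nearly all actives have a fitted effect of over 70% in size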; further: potency means the concentration at half of the fitted maximal effect
Procedure, shortened: as §1

[18] = qHTS of pediatric cancer cell lines to identify multiple opportunities for drug repurposing: Primary screen for Saos-2 cells (AID 1347097); further: nearly all actives have a fitted effect of over 40% in size; further: potency means the concentration at half of the fitted maximal effect
Procedure, shortened: as §2

[19] = qHTS of pediatric cancer cell lines to identify multiple opportunities for drug repurposing: Primary screen for LAN-5 cells (AID 1347100); further: potency means the concentration at half of the fitted maximal effect
Procedure, shortened: as §4

[20] = qHTS of pediatric cancer cell lines to identify multiple opportunities for drug repurposing: Primary screen for U-2 OS cells (AID 1347096); further: nearly all actives have a fitted effect of over 50% in size; further: potency means the concentration at half of the fitted maximal effect
Procedure, shortened: as §4

SMILES	Potency [1]	Potency [2]	Potency [3]	Potency [4]	Potency [5]	Potency [6]	Potency [7]	Potency [8]	Potency [9]	Potency [10]	Potency [11]	Potency [12]	Potency [13]	Potency [14]	Potency [15]	Potency [16]	Potency [17]	Potency [18]	Potency [19]	Potency [20]
CC1(C)S[C@H]2[C@H](NC(=O)[C@@H](N)c3ccc(O)cc3)C(=O)N2[C@@H]1C(=O)O	0.935 µM (active)	0.743 µM (active)	6.85 µM (active)	16.6 µM (active)	24.1 µM (active)	1.18 µM (active)	2.96 µM (active)	2.96 µM (active)	3.72 µM (active)	inactive	3.72 µM (active)	inactive	inactive	–	–	–	–	–	–	–
CC(=O)Nc1ccc([C@H](C)C(=O)Nc2ncc(C(C)C)s2)cc1	0.743 µM (active)	0.332 µM (active)	4.32 µM (active)	2.35 µM (active)	4.82 µM (active)	1.18 µM (active)	7.43 µM (active)	4.18 µM (active)	1.87 µM (active)	–	7.43 µM (active)	–	2.61 µM (active)	1.22 µM (active)	3.85 µM (active)	inactive	8.27 µM (active)	–	–	–
CCC(=O)NC[C@H](Cc1ccc(OCCc2nc(-c3ccccc3)oc2C)cc1)NC(C)=CC(=O)c1ccc(C(F)(F)F)cc1	1.87 µM (active)	2.35 µM (active)	3.06 µM (active)	0.743 µM (active)	–	13.2 µM (active)	inactive	–	–	inactive	–	–	–	–	12.2 µM (active)	–	–	16.6 µM (active)	3.32 µM (active)	–
O=C(OCC#CCSc1nnc(-c2cccc3ccccc23)o1)c1cc2ccccc2s1	inactive	inactive	inactive	–	–	inactive	inactive	inactive	inactive	inactive	inactive	–	–	–	inactive	inactive	–	inactive	inactive	inactive
COC(=O)C1=CO[C@@H](O)[C@@H]2C(CO)=CC[C@@H]12	inactive	29.6 µM (active)	inactive	–	–	–	–	inactive	–	inactive	inactive	–	–	–	–	inactive	–	–	20.9 µM (active)	inactive
CC[C@]1(O)C[C@@H]2CN(CCc3c([nH]c4ccccc34)[C@@](C(=O)OC)(c3cc4c(cc3OC)N(C)[C@H]3[C@@](O)(C(=O)OC)[C@H](OC(C)=O)[C@]5(CC)C=CCN6CC[C@]43[C@@H]65)C2)C1	21.1 nM (active) and 133 nM (active)	33.5 nM (active) and 106 nM (active)	43.7 nM (active) and 174 nM (active)	0.188 µM (active)	–	1.33 µM (active)	–	21.1 nM (active) and 211 nM (active)	–	–	–	1.31 µM (active)	32.9 nM (active) and 36.9 nM (active)	43.7 nM (active) and 347 nM (active)	30.9 nM (active) and 138 nM (active)	inactive	657 nM (active) and 737 nM (active)	42.2 nM (active) and 168 nM (active)	–	–
COc1cc2ncnc(Nc3ccc(F)c(Cl)c3)c2cc1OCCCN1CCOCC1	1.71 µM (active) and 21.1 µM (active)	1.91 µM (active) and 26.6 µM (active)	15.7 µM (active) and 19.5 µM (active)	–	17.5 µM (active) and 27.3 µM (active)	34 µM (active)	34 µM (active)	6.79 µM (active) and 23.7 µM (active)	27 µM (active)	–	17.1 µM (active)	38 µM (active)	–	39.5 µM (active)	8.85 µM (active) and 17.4 µM (active)	inactive	33.9 µM (active)	13.6 µM (active)	6.05 µM (active)	42.9 µM (active)
CC1(C)CCC(CN2CCN(c3ccc(C(=O)NS(=O)(=O)c4ccc(NCC5CCOCC5)c([N+](=O)[O-])c4)c(Oc4cnc5[nH]ccc5c4)c3)CC2)=C(c2ccc(Cl)cc2)C1	18.7 µM (active)	0.0074 µM (active)	27.3 µM (active)	1.87 µM (active)	–	0.0418 µM (active)	10.5 µM (active)	18.7 µM (active)	11.8 µM (active)	inactive	18.7 µM (active)	0.261 µM (active)	–	–	15.3 µM (active)	–	18.5 µM (active)	–	1.05 µM (active)	18.7 µM (active)
COc1ncc(-c2ccc3nccc(-c4ccnnc4)c3c2)cc1NS(=O)(=O)c1ccc(F)cc1F	0.0743 µM (active)	0.001 µM (active)	0.0611 µM (active)	0.001 µM (active)	–	0.0662 µM (active)	0.0372 µM (active)	0.372 µM (active)	–	inactive	0.0118 µM (active)	0.465 µM (active)	0.208 µM (active)	–	0.001 µM (active)	1.48 µM (active)	0.0329 µM (active)	–	0.105 µM (active)	7.43 µM (active)
CCN(CC)CCOc1ccc(C(=C(Cl)c2ccccc2)c2ccccc2)cc1	29.6 µM (active)	14.8 µM (active)	inactive	inactive	–	–	inactive	–	inactive	–	inactive	–	–	inactive	–	inactive	–	–	–	inactive
CN1[C@@H]2CCC[C@@H]1CC(NC(=O)c1nn(C)c3ccccc13)C2 (stereo partly specified)	inactive	inactive	inactive	–	–	–	inactive	inactive	inactive	inactive	inactive	–	–	inactive	inactive	inactive	–	inactive	inactive	inactive
CC(=O)Oc1cc2c(s1)CCN(C(C(=O)C1CC1)c1ccccc1F)C2 (stereo unspecified)	1.48 µM (active)	1.32 µM (active)	1.09 µM (active)	3.72 µM (active)	–	–	–	inactive	–	inactive	–	inactive	1.04 µM (active)	3.06 µM (active)	1.37 µM (active)	inactive	inactive	–	–	–
O=c1cc(N2CCOCC2)oc2c(-c3cccc4c3sc3ccccc34)cccc12	14.8 µM (active)	5.26 µM (active)	21.7 µM (active)	8.33 µM (active)	inactive	5.26 µM (active)	18.7 µM (active)	13.2 µM (active)	–	inactive	–	–	–	24.3 µM (active)	7.69 µM (active)	–	–	18.7 µM (active)	14.8 µM (active)	–
